# Data from PubChem BioAssay AID651819 (National Center for Advancing Translational Sciences (NCATS), 2012).
# “And” between values parts separate entries of the source, which are not always exact repeats. Equal values may be shown once. In all, about 360,000 compounds went through this assay and about 1,100 (0.31%) were called active. For the sample, actives were picked, then their nearest neighbours and some compounds at random. A number with no mark means an inactive call. No stated cut-off is given here; in the data, active means activity change below about -30%; inactive means the rest.
# Tested on: cytosolic chaperonin (CCT/TRiC complex)
# Assay: High-Throughput Screening for Modulators of Cytosolic Chaperonin Activity
# Settings: purified chaperonin ATPase assay, HTRF ADP detection, 30 min; active compounds read low
# Excerpt: The eukaryotic chaperonin named TRiC (for TCP-1 ring complex), also called CCT (for chaperonin containing TCP1), is an essential and conserved chaperone required for the folding and activation of 10-15% of the proteins encoded by the human genome. […] Despite its central role in cellular folding, little is known about TRiC mechanism and mode of substrate binding. Currently, no specific TRiC inhibitors are available. Given the early promise of other chaperone-directed inhibitors as cancer therapeutics (e.g. HSP90 inhibitors), inhibitors of TRiC activity may also selectively target transformed cells and have potential use as therapeutics for cancer.
# To this end, a miniaturized assay was developed to screen against the Molecular Libraries Small Molecule Repository (MLSMR).
# NIH Chemical Genomics Center [NCGC]
# NIH Molecular Libraries Probe Centers Network [MLPCN]
# Assay Submitter (PI): Judith Frydman, Stanford University
# 1.5 uL/well TRiC enzyme suspended in buffer (30 mM TRIS pH7.4, 100 mM KCl, 5 mM MgCl2, 1 mM DTT) was added with BioRAPTR FRD dispenser at 40 nM or 20 nM (based on the enzymatic activity of used batches) final concentration to a white solid bottom medium binding 1536-well plate (Greiner Bio-One, Monroe, NC), and quickly spanned down. 23 nl/well of compound solutions in DMSO were added with a pintool transfer (Kalypsis, San Diego, CA) at a single 76 uM final concentration. Next, 1.5 µl/well ATP was dispensed with BioraptR at 10 uM final concentration after which the plates were incubated at 37 deg C for 30 min. HTRF(R) Transcreener(R) ADP (Cisbio US, Bedford, MA) detection reagents were prepared accordingly to the protocol and dispensed into the plate (1.5 uL/well each), incubated for 30 min at ambient temperature. Then, the plates were read using Envision reader with excitation at 330nm and emission at 615nm (Eu(3)-Cryptate donor signal) and 665nm (d2 acceptor signal). The ratio of […] was calculated for each well.
# On the % scale 0 is the no-effect control and ±100 the full control effect.
row,Structure (SMILES),activity change
1,COc1ccc(CCNS(=O)(=O)c2ccc(Cl)s2)cc1OC,-1.56%
2,CCOC(=O)N/N=C1\CC(C)S(=O)(=O)c2ccc(Cl)cc21 (configuration not stated),-3.43%
3,COC(=O)[C@@]1(Cc2ccc(F)cc2)[C@H]2c3cc(C(=O)N(C)C)n(CCc4c[nH]c5ccc(OC)cc45)c3C[C@H]2CN1C(=O)c1ccccc1,-0.685%
4,O=C(Nc1cccnc1Oc1ncnc2cc(Cl)ccc12)c1ccc(F)cc1,1.03%
5,COc1cccc(C(NC(C)=O)c2nc(-c3cnc4ccccc4c3)cs2)c1 (configuration not stated),0.873%
6,COc1cc2nc(CN(C)Cc3ccc(F)cc3)[nH]c(=O)c2cc1OC,-1.05%
7,O=C(Cn1nc([N+](=O)[O-])nc1Br)NC1CCCCC1,-63% (active)
8,O=C(Cn1c[n+](CC(=O)c2ccc([N+](=O)[O-])cc2)cn1)c1ccc([N+](=O)[O-])cc1,1.85% and -0.852%
9,COc1ccc(CCNS(=O)(=O)c2ccc(F)cc2)cc1OC,-67.3% (active)
10,O=C1NC(c2ccccc2)=NC1(Nc1ccccn1)C(F)(F)F (configuration not stated),-1.42%
11,S=c1nccc(-c2cc(Cl)sc2Cl)[nH]1,-49.1% (active)
12,CN(C(=O)CC(NC(=O)c1ccccc1)(c1ccccc1)c1ccccc1)c1ccccc1,-1.61%
13,Nc1nonc1-n1nnc(C(=O)N/N=C/c2cc(Br)ccc2O)c1CSC1=NCCS1,1.21%
14,COc1cc(Cl)c(C)cc1NC(=O)CSc1nnc(-c2ccco2)n1CC(C)C,-2.06%
15,COC(=O)c1ccccc1NC(=O)CSc1ccccn1,-2.39%
16,Cc1cc(OC(=O)c2ccc(OC(C)C)cc2)c([N+](=O)[O-])c(=O)[nH]1,-0.062%
17,COc1cccc(NC(=O)CSc2nnc(C3CCCCC3)n2N)c1,-45.1% (active)
18,Cc1[nH]n(C)c(=O)c1C(=O)c1c(-c2c(Cl)cccc2Cl)noc1C,-45.8% (active)
19,COc1ccc(-c2csc(NC(=O)c3ccc(N4C(=O)CCC4=O)cc3)n2)cc1OC,-39.6% (active)
20,CC(NS(=O)(=O)c1ccc(Cl)cc1)C(=O)Nc1ccc2c(c1)OCCO2 (configuration not stated),-38.5% (active)
21,NC(=O)c1nsc(C(=O)N(CCCN2CCOCC2)C(C(=O)NC2CCCCC2)c2ccc(Cl)cc2)c1N (configuration not stated),-0.121%
22,O=C1c2ccccc2C(O)N1Cc1ccccc1 (configuration not stated),-1.07%

row,Structure (SMILES),activity change
1,O=C(c1ccc(Cl)cc1)n1cnc2ccccc21,-0.842%
2,Cc1cc(=O)oc2ccc(OCC(=O)O)cc12,-57.7% (active)
3,CCn1cc(C(=O)NCCO)c(=O)c2cc(F)c(N3CCN(C)CC3)cc21,-0.12%
4,COc1ccc(CCNC(=O)CS(=O)(=O)Cc2nc(-c3ccc(C)cc3)oc2C)cc1OC,-1.25%
5,O=C1N[C@H](Cc2ccccc2)C(=O)N[C@H]1Cc1cn(S(=O)(=O)c2ccccc2)c2ccccc12,-2.61%
6,C=CCN(N=Nc1cccc([N+](=O)[O-])c1)c1cccc([N+](=O)[O-])c1,-0.537%
7,CSc1nc2ccccc2cc1/C=C(\C#N)c1ccc(Cl)cc1Cl,2.8%
8,COc1ccc(C(O)c2nc(-c3ccc4c(c3)OCO4)cs2)cc1 (configuration not stated),-0.395%
9,COc1ccc(Nc2ncnc3sc(C)cc23)cc1,-82.2% (active)
10,CSCCC1NC2(C(=O)Nc3ccc(Cl)cc32)[C@@H]2C(=O)N(C3CCCC3)C(=O)[C@H]12 (some centres not stated),1.03%
11,CCN1C(=NCc2ccc(OC)cc2)N[C@@H](CCc2ccccc2)[C@H](C(=O)NCc2ccc(OC)cc2)[C@H]1C,-0.204%
12,Cc1cc(C(F)F)nn1CC(=O)NC1CCCCCC1,-0.636%
13,NC1=NC(c2ccc([N+](=O)[O-])cc2)N(c2ccc(F)cc2)C(N)=N1 (configuration not stated),1.53%
14,O=C(NCCCN1CCOCC1)c1ccc2c(c1)N(Cc1cccc(F)c1)C(=O)c1ccccc1S2,-77.1% (active)
15,CSc1nnc2c(n1)OC(c1cn(C)c3ccccc13)N(C(C)=O)c1ccccc1-2 (configuration not stated),-0.161%
16,C=CS(=O)c1sc(Cl)c(N2CCOCC2)c1[N+](=O)[O-] (configuration not stated),-1.53%
17,Cc1ccc(S(=O)(=O)NCC(=O)Nc2ccc3c(c2)OCCO3)cc1,-2.11%
18,CC(=O)c1cc2c(cc1NC(=O)CN1CCCCCC1)OCO2,-1.13%
19,Cc1ccc(CN2C(=O)CCC2C(=O)NCCCN2CCCCC2C)cc1 (configuration not stated),0.0456%
20,Cc1onc(-c2c(F)cccc2Cl)c1C(=O)Nc1cccc(S(=O)(=O)N2CCCCC2)c1,-0.204%
21,O=C(Nc1ccc(Br)cc1)c1cc(S(=O)(=O)Nc2ccccn2)ccc1Cl,-1.07%
22,O=C1CCC(=O)N1c1ccc(NCCc2ccccc2F)c([N+](=O)[O-])c1,-1.58%

row,Structure (SMILES),activity change
1,CC1(C)CC[C@]2(C(=O)O)CC[C@]3(C)C(=CCC4[C@@]5(C)CC[C@H](O)C(C)(C)C5[C@H](O)C[C@]43C)[C@@H]2C1 (some centres not stated),0.294%
2,Cc1nc2nc3c(cn2n1)C(=O)CC(c1ccccc1)C3 (configuration not stated),-0.882%
3,O=C(NC(=O)c1cc(OCC(F)(F)F)ccc1OCC(F)(F)F)Nc1ccccc1,-0.0973%
4,O=C(CCC(=O)c1cccs1)NC1CCCCCC1,0.811%
5,Cc1ccc(CNC(=O)CCN2C(=O)[C@@H]3Cc4ccccc4CN3C2=O)cc1,-0.496%
6,CC(Cc1cccs1)N(Cc1ccc(Cl)cc1)C(=O)c1ccncc1 (configuration not stated),1.98%
7,COc1c(Br)cc2c(C)c(C(=O)N3CCOCC3)oc2c1Br,-0.84%
8,CSCCC(=O)N1CCCC(CNC(=O)c2ccccc2Cl)C1 (configuration not stated),-0.386%
9,CC(=O)c1c(C)c[nH]c1C,0.144%
10,Cc1nn(-c2ccccc2)c2sc(C(=O)N(Cc3ccco3)C(C)C(=O)NC(C)(C)C)cc12 (configuration not stated),1%
11,CCN1CCN(C(C(=O)NC2CCCC2)c2cc3c(cc2[N+](=O)[O-])OCO3)CC1 (configuration not stated),-0.623%
12,CCc1cc(CNC(=O)CC2C(=O)NCCN2CC2CCCCC2)on1 (configuration not stated),-0.174%
13,COC(=O)c1ccc(COc2cc([N+](=O)[O-])cc3cccnc23)cc1,-0.442%
14,CCN(CC)CCCN=C(N)N,-0.0838%
15,Nn1c(SCC(=O)Nc2ccc3c(c2)CCC3)nnc1C1CC1,-0.2%
16,CCc1ccc(CN(C)C(C)C(=O)Nc2ccc(S(=O)(=O)N3CCCC3)cc2)cc1 (configuration not stated),-0.65%
17,O=C1C2C3C=CC(C3)C2C(=O)N1c1ncc([N+](=O)[O-])s1 (configuration not stated),-1.62%
18,CCCc1nc2c(C)cc(-c3nc4ccccc4n3C)cc2n1Cc1ccc(-c2ccccc2C(=O)O)cc1,-0.702%
19,COc1ccc(S(=O)(=O)N2CCOC2CNC(=O)C(=O)NCc2ccncc2)cc1OC (configuration not stated),0.662%
20,O=C(CCCCCn1c(=S)[nH]c2ccsc2c1=O)NC1CCCCC1,-30.8% (active)
21,Cc1c(O)c(C)c2c(c1O)C(=O)C[C@@H](c1ccccc1)O2,-31.9% (active)
22,COc1ccc(-c2nc(CS(=O)(=O)CC(=O)NCc3cccc(Br)c3)c(C)o2)cc1,-0.857%

row,Structure (SMILES),activity change
1,COc1ccc(CN2CCCC(CNC(=O)c3ccc(F)cc3)C2)cc1OC (configuration not stated),-2.54%
2,O=C(CC(n1cncn1)C(Cl)(Cl)Cl)c1ccc([N+](=O)[O-])cc1 (configuration not stated),-37.2% (active)
3,CN(C)C(=O)CCc1ccc2c3c([nH]c2c1)[C@]1(CCC2CCCC2)[C@@H](C(=O)N2CCOCC2)C[C@H](CC(=O)NCc2ccco2)C(=O)N1CC3,0.536%
4,Cc1ccc(-c2cc(C(F)(F)F)n3ncc(C(=O)N4CCCCC4c4cccnc4)c3n2)cc1 (configuration not stated),-3.01%
5,COc1ccc(NC(=O)CS(=O)(=O)c2ccccc2)cc1,-61% (active)
6,CCCCC(CC)CNC(=O)CCCCn1c(=O)[nH]c2ccsc2c1=O (configuration not stated),1.33%
7,CC1CCC2(CC1)NC(=O)N(CC(=O)c1cccn1C)C2=O (configuration not stated),0.876%
8,O=C(Nc1ccncc1)c1cc(-c2ccccn2)nc2ccc(Br)cc12,-70.4% (active)
9,CCOC1CS(=O)(=O)CC1OCC (configuration not stated),0.485%
10,CCOC(=O)CSc1ncc(-c2cccc(Cl)c2)cn1,-0.564%
11,O=C(Nc1cc(-c2nc3ncccc3o2)ccc1Cl)c1ccco1,-2.43%
12,Cc1ccc(C)c(OCCC(=O)OCC(=O)c2ccc3c(c2)NC(=O)CO3)c1,-8.24%
13,Cc1ccc(O)c(/C=N/NC(=O)COc2ccc3c(C)cc(=O)oc3c2)c1,2.07%
14,COc1ccc2c(C)cc3nnnn3c2c1,-38.8% (active)
15,CC(=O)Nc1ccc(NC(=O)C(NS(=O)(=O)c2ccc3c(c2)OCCO3)C(C)C)cc1 (configuration not stated),-1.81%
16,O=C(Nc1ccccc1-c1nnn(CC(=O)N2CCN(c3ccccc3)CC2)n1)c1cccs1,-3.64%
17,CCc1nc2sc3c(Cl)ncnc3c2c2c1CCCC2,-2.15%
18,Cc1cc(C)n2nc(C(=O)Nc3cccc(S(=O)(=O)N4CCOCC4)c3)nc2n1,-34.4% (active)
19,CC1=C(C(=O)NC2CC(C)(C)Cc3c2cnn3-c2ccc(C)cc2)OCCO1 (configuration not stated),-89.1% (active)
20,COC(=O)Nc1ncc(CN2C(=O)c3ccccc3C2=O)s1,-0.4%
21,CCOC(=O)[C@@H]1[C@H]2COc3ccc(Br)cc3[C@H]2N2C(=O)N(c3ccc(Cl)cc3)C(=O)[C@@]12C,-1.17%
